From the supplement of paper PMC6555819 come the findings set out here.

The subject of the assay is VDR:RXRa (NR concentration 270 nM, RXRa partner concentration 90 nM). In words: PBM binding z-score (relative to random genomic background probes); higher = stronger binding; sequences stand for … in GC…GCGATTGACAGCGTAGAATGAAGG
As to the method: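 Protein-binding microarray (Agilent 4x180K custom design, double-stranded 60-nt probes: 5' GC cap, 34-nt variable region, 24-nt constant primer region; full probe sequence given). Purified or IVT nuclear receptor:RXRα heterodimers (3:1 NR:RXRα, mostly 270:90 nM) or homodimers were incubated for 1 h in PBS with 2% milk and no ligand, then detected with Alexa488 antibodies. Fluorescence from o1-orientation probes (~5 replicates averaged) was converted to z-scores against 500 random hg19 background probes. Variable regions are seed direct-repeat (DR0–DR5) sites, all their single-nucleotide variants and half-site ablations.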
For the sequence CCTTACGGGTCACTCCAGGTCATAGCATCGGAGT, the PBM binding z-score worked out at 5.95.
On to TCTTGTAGGTCAATAGAGGTTAAGAAAGTGCGCT, for which the PBM binding z-score was 4.85.
Sequence ATCGAAAGGTCGTGAGGTAAGTATACAGAAAGGC returned a PBM binding z-score of 3.44.
Turning to ATATGTAGGTTAGCTGAGGTCATTCAGACTAGGC, the PBM binding z-score was determined as 6.12.
Turning to CCTAGCAGGCCAATCTAGGTCACTCAAGGCTTGA, the PBM binding z-score was determined as 0.635.
Sequence CTATGTAGGTTAAGGGAGTCATTCAGTTTGAAAG gave a PBM binding z-score of 1.94.
As to CGAACTAGGTCGAGGACAGTGAATCTCCGCACGC, the PBM binding z-score was 0.0505.
To AGTCAAAGTTTATCTAGGTAACGTAAGATATGCT belongs 0.584; to AGTCAAAGTTCAGGACGAGGTAACGTTAAGCACG, 2.97.
As for AGAATGAGGTTACCAAAGTTCAGGGAAACGCTTG, the figure is 5.53; as for AGAATGAGGTCATTAAGATCAGGGAATTGCGGTC, 5.8.
As to TCTAGTTGGTCAAAGGTCACGCACTCGAAATGCG, the PBM binding z-score amounted to 6.05.
Turning to CCTACTGGGCCAAAGAGGTCATTGATGCCGATAA, the PBM binding z-score came to 5.68.
Consider AGTCAAAGGTCATCTAGGTAACGTAAGATATGCT, for which the PBM binding z-score stood at 6.04.
Take TAGCCTAGGTCATGGGCCAGTGTACCACGCGAAC: the PBM binding z-score was found to be 2.18.
Turning to ATATGTAGGATAGCTGGGGTCATTCAGACTAGGC, the PBM binding z-score is 4.86.
As for CAAACTAGGTCACAGTGGTCAAAGTCCGTGCGTA, the figure is 4.36.
AGAATGAGGTCAAGATCAGGGAAACAGAATACAT gave a PBM binding z-score of 4.93.
AATACAAGGTCATCGTAGGCCAGAGTACGCACAG yielded a PBM binding z-score of 5.17.
As for CCAACTAGGTCAAAGGACAGTGAAAGGCGACGTA, the figure is 1.45.
ACTCGGATGACAAAGGTCAGAGCTACGCCAGTGA yielded a PBM binding z-score of 3.14.
In turn, CCTACTGGGCCAAAAAGGTCATTGATGCCGATAA registered a PBM binding z-score of 4.83.
Consider CGTCTAAGGTCATAGGAGGTCAGTGAAGACAGAT, for which the PBM binding z-score turned out to be 6.86.
As for CGTCCAAGGTCGAAGGTCAGTGAAGAGATGACGG, the figure is 3.23; as for AATACAGGGTCATCGTAGGTCAGAGTACGCACAG, 6.2.
As for GGAACGAGGTCAAGTTGATAGCAGAGTTTGATGG, the PBM binding z-score was determined as 5.84.
As for CTATGTAGGTTAGGGGGGTCATTCAGTTTGAAAG, the figure is 7.68.
As for CCTTACGGGTAACGAGGTTATAGCACGACGAGCG, the figure is 1.38; as for AGCGAAAGGTCGAGGTGAGTATAGAGAAAGGGAA, 2.71.
In turn, ATCGAAAGGTCAAGGTGAGTATAGAGAAAGGGAA returned a PBM binding z-score of 5.32.
As to TTGCCTAGGTCATTGGGCCAGTATAGTACGCATC, the PBM binding z-score was found to be 2.27.
As for ATCTCTAGGTTAAGATAGTTCAGTGAATGCAAAT, the figure is 2.26.
In turn, CTATGTAGGTTACGGGGGTCATTCAGTTTGAAAG registered a PBM binding z-score of 7.72.
To CGTCCAAGGACAATGCTAGGTCAGTGAAAGCATT belongs 0.294.
CCTTACGGGTCACGTGGTTATAGCACGACGAGCG returned a PBM binding z-score of 3.94.
AGTCAAAGTTGAGGACGAGGTAACGTAAAGCACG registered a PBM binding z-score of 0.263.
As for CCTACTGGGCCTAAGGTCATTGATTCCAATGCTC, the figure is 3.34; as for CCAACTGGGCCAAAAAGGTCATTGATGCCGATAA, 4.89; as for GCATATAGGTAATACAAGGTCAAAGTCCGATTGT, 4.39.
Take CGAACAAGGTCACCAGGACAGTGAAGAGGTTGGA: the PBM binding z-score was found to be 4.8.
